HT1080 IDH1KD tx: kills HT-1080 cells with IDH1 knockdown; Potency, µM (doses to about 46.1 µM), inactives show top-dose activity, negative = toxicity, most hits filed as cytotoxic; HT-1080 IDH1 knockdown viability, ATP luminescence, 48 h; actives 2% (n = 360,000);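 further: 0% = DMSO wells and -100% = cell-free medium wells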
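In this qHTS, HT-1080 cells depleted of IDH1 are exposed for 48 h at 37 °C to compound titrations. Toxicity is scored from CellTiter-Glo luminescence, with DMSO as full viability and medium alone as none.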
HT1080-NT tox: kills 2HG-producing HT-1080-NT fibrosarcoma cells; Potency, µM (doses to about 46.1 µM), for inactives: at the top dose activity, negative = less viability, hits mostly cytotoxic; HT-1080-NT fibrosarcoma viability, CellTiter-Glo ATP luminescence, 48 h; AID 686970; actives 1.6% (n = 360,000);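 further: NT is the 2HG producing partner of a matched IDH1 knockdown line; 0% = DMSO-treated cells and -100% = media-only wells without cells; nearly all actives have a fitted effect of over 55% in size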
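Toxicity toward the 2HG-producing NT line was scored as %Activity, normalised to DMSO and no-cell wells, from CellTiter-Glo luminescence after 48 hours' treatment.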
KB-V1 cytotox: kills drug-selected multidrug resistant KB-V1 cells; KB-V1 MDR cells viability, CellTiter-Glo, 72 h; Potency, µM (doses to about 46.1 µM), actives largely listed as cytotoxic; actives 3.4% (n = 400,000); AID 1347076; further: on the % scale 0 is the no-effect control and ±100 the full control effect; nearly all actives have a fitted effect of over 60% in size
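KB-V1 MDR subline cells in DMEM (phenol-red free, 10% FBS) exposed to compounds in qHTS concentration series for 72 h at 37 degrees C. Viability read by CellTiter-Glo luminescence; concentration-effect curves fitted after normalization and correction.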
KB-3-1 cytotox: KB-3-1 parental cell cytotoxicity; KB-3-1 viability, CellTiter-Glo ATP luminescence, 72 h; actives 1.4% (n = 400,000); Potency, µM (highest dose often 46.1 µM), hits mostly cytotoxic; further: on the % scale 0 is the no-effect control and ±100 the full control effect; nearly all actives have a fitted effect of over 60% in size
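Luminescent ATP read-out (CellTiter-Glo) measures survival of drug-naive KB-3-1 cells after 72 h compound exposure at 37 °C. Titration series was screened from lowest to highest concentration, with DMSO vehicle plates as background controls.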
MCF10A rereplic: inducers of DNA re-replication in MCF 10A breast cells | MCF 10A DNA re-replication, Hoechst nuclear intensity, 48 h | Potency, µM (highest dose often 46.1 µM), without a hit: at the top dose activity, positive = re-replication, actives largely listed as activators | actives 2.9% (n = 350,000) | AID 624296; further: % of control where 0% means no effect; nearly all actives have a fitted effect of over 50% in size
SW480 rereplic: induces DNA re-replication in SW480 colon adenocarcinoma cells; SW480 DNA re-replication, Hoechst DNA content imaging, 48 h; AID 624297; Potency, µM (titrated, usually from 46.1 µM), without a hit: at the top dose re-replication activation, usual class: activators; actives 1.8% (n = 340,000); further: % of control where 0% means no effect; nearly all actives have a fitted effect of over 55% in size
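Quantitative HTS format with DMSO vehicle controls; 48 hr drug incubation at 37 C, then 40 min Hoechst staining and scanning imager measurement at 405 nm excitation.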
* = called active by the depositor; i = inactive; ? = inconclusive; nt = not tested or not shown; ! = not confirmed by another sample; [ ] = remark or other dose. An excerpt weighted towards active compounds, which were near 7.9% of everything screened. The call rests on the fitted dose curve; in most records, active means well fitted curve in the direction sought with a large enough effect; inconclusive means small, poorly fitted or top-dose-only effect, or another doubt; inactive means no such curve, though single readings can be large; an effect the other way counts as inactive or inconclusive. Potency means the concentration at half of the fitted maximal effect.

SMILES | HT1080 IDH1KD tx | HT1080-NT tox | KB-V1 cytotox | KB-3-1 cytotox | MCF10A rereplic | SW480 rereplic
CCOC(=O)c1ccc(NC(=O)COc2ccccc2CNCCc2ccccc2)cc1 | ? | ? | i | i | 2.3µM* | -12%
Cc1cccc(N(C)C(CNS(=O)(=O)c2ccccc2)c2ccccc2)c1 (stereo unspecified) | nt | nt | ? | i | nt | nt
CCCCOc1ncnc2c1[nH]c1ccc(F)cc12 | -5% | ? | 6.5µM* | 18µM* | ? | -12%
Cc1c(-c2ccccc2)nc2ccccc2c1C(=O)NCc1cccs1 | -4% | -5% | 12µM* | i | ? | 21%
O=C(N/C=N/OCc1cccc(C(F)(F)F)c1)N1OC[C@@H]2COc3ccc4ccccc4c3[C@@H]21 | -7% | -3% | 16µM* | ? | -3% | 2%
CCOc1ccc(CCNC(=O)CN2C(=O)COc3ccc(S(=O)(=O)N4CCCCCC4)cc32)cc1 | nt | nt | 9.2µM* | i | nt | nt
Cc1cccc(N2CCN(C(=O)C3CCCN(S(=O)(=O)c4ccc5c(c4)oc(=O)n5C)C3)CC2)c1C (stereo unspecified) | nt | nt | i | 7.3µM* | nt | nt
CCn1cc(C(=O)NCCOC)c(=O)c2ccc(C)nc21 | 12% | 4% | i | i | 5% | -6%[9.22 µM]
COc1ccc(/C=C2\N=C(c3ccccc3Cl)NC2=O)cc1 | 15µM* | -23% | ? | ? | 13µM* | 10µM*
O=C(NCCc1c[nH]c2ccccc12)C1CCC(Cn2c(=S)[nH]c3ccccc3c2=O)CC1 (stereo unspecified) | ? | -24% | 15µM* | ? | ? | 9%
C[C@@H](c1ccccc1)N1C[C@@H](COCc2ccccc2)Oc2cc(N3CC[C@H](N(C)C)C3)ccc2S1(=O)=O | 12% | 2% | i | ? | nt | nt
O=C1CC(c2cccc(Cl)c2)c2cc3c(cc2N1)CCC3 (stereo unspecified) | ? | 7.1µM* | 8.2µM* | i | 4% | -2%
Cc1nnsc1C(=O)Nc1ccc(Cl)cc1 | 4% | 5% | ? | i | -3% | -2%
Fc1ccccc1-c1ccc(/C=N/Nc2nc3ccccc3[nH]2)o1 | 26µM* | ? | ? | ? | 18µM* | ?
COc1ccc(C(=O)C=CNNC(=O)c2ccc(Cl)cc2)cc1 | ? | -28% | ? | ? | 5.8µM* | 3.7µM*
Cc1nc2scc(C)n2c(=O)c1S(=O)(=O)N1CCN(c2ccccc2)CC1 | 10% | 15% | i | i | -19% | -14%
Cc1nn(CCCC(=O)Nc2cc(Oc3ccccc3)cc([N+](=O)[O-])c2)c(C)c1[N+](=O)[O-] | -9% | -2% | 8.2µM* | ? | ? | 3%
Cc1ccccc1CN(C)CCc1ccccn1 | 1% | 13% | i | i | 0.65µM* | -2%
Cc1cccc(C)c1OC(=O)CSc1nnc(-c2cccs2)o1 | nt | nt | i | i | nt | nt
CC12CCC(C(=O)N(CSC(=S)N/N=C\c3ccccc3O)C1=O)C2(C)C (stereo unspecified) | ? | ? | i | i | ? | ?
Cc1csc(CNc2ncnc3ccc(-c4ccoc4)cc23)c1 | nt | nt | i | i | ? | -7%
COc1ccc2c(n1)Sc1nc3ccccc3nc1N2 | 13% | 24% | i | i | 21µM* | ?
Cc1cc(N)cc(C)c1-c1c(Br)cc(N)cc1Br | ? | ? | 16µM* | 13µM* | ? | ?
CCOC(=O)c1ccc(Nc2cc(C)nc(-c3ccccc3)n2)cc1 | 18µM* | 16µM* | ? | i | ? | ?
CN(C)CCN(C(=O)C1CCN(S(=O)(=O)c2cccs2)CC1)c1nc2ccccc2s1 | -6% | 5% | i | i | 0% | -284%
SMILES | HT1080 IDH1KD tx | HT1080-NT tox | KB-V1 cytotox | KB-3-1 cytotox | MCF10A rereplic | SW480 rereplic
Cc1cc(-c2nn(-c3ccccc3)cc2/C=C2\SC(N)=NC2=O)ccc1OC(C)C | 2% | 7% | 16µM* | ? | 4.1µM* | ?
O=C(CSc1nnc(-c2cccnc2)n1-c1ccccc1)N1CCN(c2ccc(F)cc2)CC1 | 5% | 4% | ? | i | -29% | -3%[9.22 µM]
COC(=O)c1ccc2c(=O)n(-c3ccccc3F)c(=S)[nH]c2c1 | -1% | 0% | 18µM* | ? | 5% | -2%
COc1ccc(N(C(C)C(=O)N/N=C/c2ccc(OCC(C)C)cc2)S(C)(=O)=O)cc1 (stereo unspecified) | 11% | 6% | ? | i | 19% | 4.1µM*
C=CCNc1nc(N2CCCCC2)c(C#N)c2c1CN(Cc1ccccc1)CC2 | ? | ? | i | ? | 16µM* | ?
CC(=O)c1cccc(-c2ccnc3c2CC(C(=O)NCc2ccc(N4CCN(C)CC4)cc2)O3)c1 (stereo unspecified) | -9% | -12% | i | i | nt | nt
O=C(CC1(O)C(=O)N(C/C=C/c2ccccc2)c2ccccc21)c1ccccn1 (stereo unspecified) | 10µM* | ? | ? | ? | ? | ?
Oc1ccc(C[C@H]2CNC(=S)N2CC2CCCN2C[C@H](Cc2ccc(O)cc2)N2C[C@H](Cc3ccc(O)cc3)N(CC3CCCCC3)C2=S)cc1 (stereo partly specified) | ? | 16µM* | i | ? | 12µM* | ?
O=C(N1CCOCC1)N1CCN(S(=O)(=O)N2CCCCC2)CC1 | 10% | 16% | i | i | 1% | 0%
Cc1ccc(N2CCN(C(=S)Nc3ccccc3)CC2)cc1 | 9% | 9% | i | i | -3% | 3%
CN(C)C(=O)NC1c2ccccc2-c2ccccc21 | 6% | 3% | i | i | -7% | -17%
OC(c1ccc2ccccc2c1)c1ncc(-c2cccc3ccccc23)[nH]1 (stereo unspecified) | 26µM* | 18µM* | ? | ? | nt | nt
Cc1ccc(/C=C2\SC(=S)N(C3CCS(=O)(=O)C3)C2=O)o1 (stereo unspecified) | -29% | -14% | i | i | 1% | 16µM*
O=C(Nc1ccc(Cl)c([N+](=O)[O-])c1)c1ccc(NCCCN2CCOCC2)c([N+](=O)[O-])c1 | 0% | -1% | 4.6µM* | i | ? | 2.9µM*

Compound activity: PubChem BioAssay, National Center for Advancing Translational Sciences (NCATS)
